# Experimental data reported in the supplement of paper PMC8728848.
# This excerpt belongs to a sample that is enriched for the strongest signals.
# What was measured:
# Assay in all cases: glycan array binding signal (z-score within array); higher = stronger binding
# Conditions in all cases: glycan notation: IUPAC condensed, linker removed
# [1] = target: Fuc(a1-2)Gal(b1-3)[Fuc(a1-4)]GlcNAc(b1-2)Man(a1-3)[Fuc(a1-2)Gal(b1-3)[Fuc(a1-4)]GlcNAc(b1-2)Man(a1-6)]Man(b1-4)GlcNAc(b1-4)GlcNAc
# How it was run: (§1)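 From the Consortium for Functional Glycomics database, 3228 arrays were curated, keeping only those whose protein sequence was available. Binding is given as a within-array Z-score averaged across arrays sharing a protein sequence and across linkers. Negative Z-scores can be read as non-binding.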
# [2] = target: Fuc(a1-2)Gal(b1-3)[Fuc(a1-4)]GlcNAc(b1-3)[Gal(b1-4)GlcNAc(b1-6)]Gal(b1-4)Glc
# How it was run: as §1
# [3] = target: Fuc(a1-2)Gal(b1-4)GlcNAc(b1-3)Gal(b1-4)GlcNAc(b1-3)Gal(b1-4)GlcNAc
# How it was run: as §1
# [4] = target: Fuc(a1-2)[Gal(a1-3)]Gal(b1-4)GlcNAc(b1-2)Man(a1-3)[Fuc(a1-2)[Gal(a1-3)]Gal(b1-4)GlcNAc(b1-2)Man(a1-6)]Man(b1-4)GlcNAc(b1-4)[Fuc(a1-6)]GlcNAc
# How it was run: as §1
# [5] = target: Fuc(a1-2)[Gal(a1-3)]Gal(b1-4)[Fuc(a1-3)]GlcNAc
# How it was run: as §1
# [6] = target: Fuc(a1-3)[Gal(b1-4)]Glc6S
# How it was run: as §1
# [7] = target: Fuc(a1-3)[Gal(b1-4)]GlcNAc(b1-4)Gal(b1-4)[Fuc(a1-3)]GlcNAc(b1-4)Gal(b1-4)[Fuc(a1-3)]GlcNAc
# How it was run: as §1
# [8] = target: Fuc(a1-4)GlcNAc
# How it was run: as §1
# [9] = target: Gal(a1-4)Gal(b1-3)GlcNAc(b1-2)Man(a1-3)[Gal(a1-4)Gal(b1-3)GlcNAc(b1-2)Man(a1-6)]Man(b1-4)GlcNAc(b1-4)GlcNAc
# How it was run: as §1
# [10] = target: Gal(a1-4)Gal(b1-4)Glc
# How it was run: as §1
# [11] = target: Gal(b1-3)Gal(b1-4)GlcNAc
# How it was run: as §1
# [12] = target: Gal(b1-4)GlcNAc(b1-2)[Gal(b1-4)GlcNAc(b1-6)]Man(a1-6)[Gal(b1-4)GlcNAc(b1-2)Man(a1-3)]Man(b1-4)GlcNAc(b1-4)GlcNAc
# How it was run: as §1
# [13] = target: Gal(b1-4)GlcNAc(b1-3)[Gal(b1-4)GlcNAc(b1-6)]Gal(b1-4)GlcNAc
# How it was run: as §1
# [14] = target: Gal(b1-4)GlcNAc(b1-3)[Gal(b1-4)GlcNAc(b1-6)]GalNAc
# How it was run: as §1
# [15] = target: Gal6S(b1-4)Glc6S
# How it was run: as §1
# [16] = target: GalNAc(a1-3)Fuc(a1-2)Gal(b1-4)GlcNAc(b1-3)[GalNAc(a1-3)Fuc(a1-2)Gal(b1-4)GlcNAc(b1-6)]GalNAc
# How it was run: as §1
# [17] = target: GalNAc(b1-3)Gal(a1-6)Gal(b1-4)Glc
# How it was run: as §1
# [18] = target: GalNAc(b1-3)GalNAc
# How it was run: as §1
# [19] = target: Glc(a1-6)Glc(a1-6)Glc(a1-6)Glc
# How it was run: as §1
# [20] = target: GlcA(b1-3)Gal
# How it was run: as §1
# [21] = target: GlcNAc(b1-3)Gal(b1-3)GalNAc
# How it was run: as §1
# [22] = target: GlcNAc(b1-3)GalNAc
# How it was run: as §1
# [23] = target: GlcNAc(b1-3)[GlcNAc(b1-6)]GalNAc
# How it was run: as §1
# [24] = target: GlcNAc(b1-4)GlcNAc
# How it was run: as §1
# [25] = target: GlcNAc3Prop(b1-4)GlcNAc
# How it was run: as §1
# [26] = target: Man(a1-2)Man(a1-3)[Man(a1-2)Man(a1-6)]Man(a1-6)[Man(a1-2)Man(a1-2)Man(a1-3)]Man(b1-4)GlcNAc(b1-4)GlcNAc
# How it was run: as §1
# [27] = target: Neu5Ac(a2-3)Gal(b1-3)GalNAc(b1-4)[Neu5Ac(a2-3)]Gal(b1-4)Glc
# How it was run: as §1
# [28] = target: Neu5Ac(a2-3)Gal(b1-3)GlcNAc
# How it was run: as §1
# [29] = target: Neu5Ac(a2-3)Gal(b1-3)GlcNAc6S
# How it was run: as §1
# [30] = target: Neu5Ac(a2-3)Gal(b1-3)[Neu5Ac(a2-6)]GalNAc
# How it was run: as §1
# [31] = target: Neu5Ac(a2-3)Gal(b1-4)GlcNAc(b1-6)[Gal(b1-3)]GalNAc
# How it was run: as §1
# [32] = target: Neu5Ac(a2-3)Gal(b1-4)[Fuc(a1-3)]GlcNAc(b1-3)GalNAc
# How it was run: as §1
# [33] = target: Neu5Ac(a2-3)Gal(b1-4)[Fuc(a1-3)]GlcNAc(b1-6)[Gal(b1-3)]GalNAc
# How it was run: as §1
# [34] = target: Neu5Ac(a2-6)Gal(b1-4)GlcNAc(b1-2)Man(a1-6)[GlcNAc(b1-2)Man(a1-3)]Man(b1-4)GlcNAc(b1-4)GlcNAc
# How it was run: as §1
# [35] = target: Neu5Ac(a2-6)GlcNAc(b1-4)GlcNAc(b1-4)GlcNAc
# How it was run: as §1
# [36] = target: Neu5Ac(a2-8)Neu5Ac(a2-3)Gal(b1-4)Glc
# How it was run: as §1
# [37] = target: Neu5Ac(a2-8)Neu5Ac(a2-3)[Gal(b1-3)GalNAc(b1-4)]Gal(b1-4)Glc
# How it was run: as §1
binder,measurement,setting,value
"SefD (Salmonella enterica), Q9L6K6 (protein) GAYIIRGQNNSAHKLRIRIGGEDWQPDNSGIGMVSHSDFTNEFNIYYFGNGDIPVDTYLISIYATEIEL",glycan array binding signal (z-score),[1],-0.362
same,glycan array binding signal (z-score),[2],5.83
same,glycan array binding signal (z-score),[3],-0.043
same,glycan array binding signal (z-score),[4],-0.413
same,glycan array binding signal (z-score),[5],-0.401
same,glycan array binding signal (z-score),[6],-0.328
same,glycan array binding signal (z-score),[7],-0.46
same,glycan array binding signal (z-score),[8],2.37
same,glycan array binding signal (z-score),[9],-0.091
same,glycan array binding signal (z-score),[10],-0.442
same,glycan array binding signal (z-score),[11],2.24
same,glycan array binding signal (z-score),[12],0.127
same,glycan array binding signal (z-score),[13],-0.614
same,glycan array binding signal (z-score),[14],-0.441
same,glycan array binding signal (z-score),[15],-0.435
same,glycan array binding signal (z-score),[16],5.38
same,glycan array binding signal (z-score),[17],-0.631
same,glycan array binding signal (z-score),[18],-0.05
same,glycan array binding signal (z-score),[19],-0.319
same,glycan array binding signal (z-score),[20],-0.456
same,glycan array binding signal (z-score),[21],-0.29
same,glycan array binding signal (z-score),[22],-0.427
same,glycan array binding signal (z-score),[23],-0.43
same,glycan array binding signal (z-score),[24],0.15
same,glycan array binding signal (z-score),[25],6.32
same,glycan array binding signal (z-score),[26],-0.324
same,glycan array binding signal (z-score),[27],-0.395
same,glycan array binding signal (z-score),[28],-0.336
same,glycan array binding signal (z-score),[29],-0.237
same,glycan array binding signal (z-score),[30],2.7
same,glycan array binding signal (z-score),[31],3.13
same,glycan array binding signal (z-score),[32],11.3
same,glycan array binding signal (z-score),[33],-0.092
same,glycan array binding signal (z-score),[34],-0.228
same,glycan array binding signal (z-score),[35],-0.293
same,glycan array binding signal (z-score),[36],0.431
same,glycan array binding signal (z-score),[37],0.969
